Compound activity as filed in PubChem BioAssay.
NCOA2 inhibitor: human SRC2 (NCOA2) inhibition; inhibition, % at 9 µM; HEK293 GAL4-SRC2 luciferase reporter, luminescence; actives 0.17% (n = 370,000); Q15596; AID 651957;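 active = inhibition above the mean inhibition of all tested compounds plus 3 SD, set per campaign, cut at about 52% in these data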
COUP-TFII inh: NR2F2 (human) inhibition, primary screen | actives 0.7% (n = 370,000) | P24468 | inhibition, % at 8.6 µM | HEK293T NGFI-A luciferase reporter, luminescence;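 active = inhibition above a per-plate cutoff, mean inhibition of test wells between control levels plus 3 SD, cut at about 38% in these data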;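 also: cells cotransfected with COUP-TFII expression vector driving the NGFI-A reporter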
NCOA3 inh: inhibits human SRC3 coactivator. HEK293 GAL4-SRC3 luciferase reporter, luminescence. inhibition, % at 3.6 µM. actives 0.17% (n = 360,000). AID 588352;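 active = inhibition above a per-campaign cutoff, the mean of all compounds plus 3 SD, cut at about 60% in these data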;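 also: higher means less SRC3-driven luciferase light from the GAL4 reporter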
NR5A2 inv ag: suppresses constitutive activity of human LRH-1; inhibition, % at 3.6 µM; O00482; actives 0.13% (n = 360,000); HEK293T StAR-luciferase reporter, LRH-1 transfected, 24 h;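 active = inhibition above the mean inhibition of all tested compounds plus 3 SD, cut at about 73% in these data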
SRC1 inh: inhibits human SRC1 coactivator | Q15788 | HEK293 GAL4-SRC1 luciferase reporter, luminescence | inhibition, % at 3.6 µM | actives 0.12% (n = 360,000) | AID 588354;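 active = inhibition above the campaign mean plus 3 SD, with each screening campaign given its own cutoff, cut at about 60% in these data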
VP16 Luc counter: counter-screen for COUP-TFII antagonists: inhibitors of VP16. HEK293 Gal4-VP16 luciferase reporter, luminescence. shares compounds with COUP-TFII inh. actives 25% (n = 2,500). inhibition, % at 8.5 µM; in the data active = inhibition above about 13%
COUP-TFII conf: COUP-TFII (NR2F2) inhibition, confirmation assay; inhibition, % at 8.5 µM; actives 45% (n = 2,500); HEK293 NGFI-A luciferase reporter, luminescence; shares compounds with COUP-TFII inh; AID 687008;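 active = mean inhibition over three repeats above a set limit taken from the earlier primary screen, cut at about 38% in these data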
Large screens that a line does not name were inactive (follow-up assays come after a bar, where shown). The list is not random: actives were taken first. Their share in the collection is about 0.83%.

O=C(c1cccc(Cl)c1)N1CCN(c2ccnc3cc(Cl)ccc23)CC1	COUP-TFII inh 49 (no result: NCOA2 inhibitor, NCOA3 inh, NR5A2 inv ag, SRC1 inh) | VP16 Luc counter inactive | COUP-TFII conf inactive
Cc1cc(/C=C2/SC(=S)N(c3cccc(Cl)c3)C2=O)c(C)n1-c1cccnc1	COUP-TFII inh 65 | VP16 Luc counter inactive | COUP-TFII conf 64
COc1cc(C[C@@H]2C(=O)OC[C@H]2Cc2ccc(OC)c(OC)c2)ccc1O	COUP-TFII inh 70 | VP16 Luc counter inactive | COUP-TFII conf 57
CCCCn1c2c(c(=N)c3c1CCC3)CCC2	COUP-TFII inh 47 | VP16 Luc counter inactive | COUP-TFII conf 39
Cc1ccc(Cn2cc(CN3[C@H](CC(C)C)COc4cc(Br)ccc4S3(=O)=O)nn2)cc1	none (no result: NCOA3 inh, NR5A2 inv ag, SRC1 inh)
Cc1ccc(S(=O)(=O)NC[C@H]2CN(S(=O)(=O)c3ccc(C)cc3)[C@@H](Cc3ccccc3)CO2)cc1	none (no result: NCOA2 inhibitor, NCOA3 inh, NR5A2 inv ag, SRC1 inh)
O=C(Nc1nc(-c2ccccc2)cs1)c1ccc(S(=O)(=O)N2CCc3ccccc32)cc1	COUP-TFII inh 51 | VP16 Luc counter inactive | COUP-TFII conf inactive
CCc1c(C)nc2ncnn2c1NCCc1ccc(OC)cc1	COUP-TFII inh 58 | VP16 Luc counter inactive | COUP-TFII conf 52
Cc1cccc(OCCCC(=O)Nc2ccc(Cl)c(S(=O)(=O)N3CCOCC3)c2)c1	COUP-TFII inh 39 | VP16 Luc counter inactive | COUP-TFII conf 39
Cc1ccc(/C=C2\SC(=S)N(CCCC(=O)NC3CCCC3)C2=O)cc1	NCOA2 inhibitor 89, COUP-TFII inh 42 | VP16 Luc counter inactive | COUP-TFII conf inactive
CN(c1cccc(NC(=O)c2ccc(N(C)S(=O)(=O)c3ccccc3)cc2)c1)S(C)(=O)=O	COUP-TFII inh 63 | VP16 Luc counter inactive | COUP-TFII conf inactive
Cc1ccc(S(=O)(=O)Nc2ncnc3sc(C)c(C)c23)cc1	none
Cc1cc(=O)oc2cc(OCC(=O)OCC(=O)Nc3ccccc3Br)ccc12	COUP-TFII inh 55 | VP16 Luc counter inactive | COUP-TFII conf inactive
Cc1cc(Br)ccc1NC(=O)CN(C)C(=O)C1CCN(c2ncnc3sc(C)c(C)c23)CC1	COUP-TFII inh 47 | VP16 Luc counter inactive | COUP-TFII conf inactive
Cc1ccc(Cl)cc1N1CCN(C(=O)CN(C2CCCCC2)S(C)(=O)=O)CC1	COUP-TFII inh 40 | VP16 Luc counter inactive | COUP-TFII conf inactive
CCOc1ccc(/C=C2\SC(=S)N(CCC(=O)O)C2=O)cc1	NCOA2 inhibitor 70
CCCCCCC(=O)N(O)C1CC(=O)N(Cc2ccccc2)C1=O (stereo unspecified)	none
CCc1nc(C)cn1S(=O)(=O)c1cc(C)c(OC)c(C)c1C	COUP-TFII inh 49 | VP16 Luc counter inactive | COUP-TFII conf 40
CCCCCCn1c(=O)[nH]c2c(c1=O)CCC2	none
CC1CCN(c2ccc(C(=O)O)cc2NS(=O)(=O)c2ccccc2)CC1	none (no result: NCOA3 inh, NR5A2 inv ag, SRC1 inh)
Cn1c(Cc2cccs2)nnc1SCC(=O)Nc1ccc2c(c1)OCO2	none (no result: NCOA3 inh, NR5A2 inv ag, SRC1 inh)
COc1ccc(-c2cn3c(C)c(C(=O)Nc4cccc(NC(C)=O)c4)sc3n2)cc1	COUP-TFII inh 59 | VP16 Luc counter inactive | COUP-TFII conf inactive
Cc1ccc2c(c1)c(/C=C/c1cc[n+](C)cc1)c(C)n2C	COUP-TFII inh 54 | VP16 Luc counter inactive | COUP-TFII conf inactive
c1ccc(COCCc2cn(Cc3ccccc3)c3ccccc23)cc1	none (no result: NCOA3 inh, NR5A2 inv ag, SRC1 inh)
O=C(Nc1nonc1NC(=O)c1cccs1)c1cccs1	COUP-TFII inh 49 | VP16 Luc counter inactive | COUP-TFII conf inactive
Cc1ccc(OCc2nnc(SCC(=O)Nc3ccccc3-c3ccccc3)n2Cc2ccco2)cc1	none (no result: NCOA3 inh, NR5A2 inv ag, SRC1 inh)
N=c1c2c(n(Cc3ccccc3)c3c1CCC3)CCC2	COUP-TFII inh 41 | VP16 Luc counter inactive | COUP-TFII conf inactive
CC(OC(=O)c1snc(C(=O)NC2CCCCC2)c1N)C(=O)NC(C)(C)C (stereo unspecified)	none
CCOC(=O)CCC(NC(=O)c1cncc(O)c1)C(=O)OCC (stereo unspecified)	none
Cc1ccc(CNC(=O)c2ccc(N3CCC4(CC3)CC(c3cccc(Br)c3)=NO4)c([N+](=O)[O-])c2)cc1	none
Cc1ccc2nc(C3CCCN(C(=S)Nc4cccc(C)c4C)C3)[nH]c2c1 (stereo unspecified)	none
CCOCc1nc(N)nc(N)c1-c1cccc(Cl)c1	COUP-TFII inh 57.2 | VP16 Luc counter inactive | COUP-TFII conf inactive
COC(=O)[C@@]12CCCCC=C1N(CCc1ccc(Cl)cc1)C(=O)[C@H]2CC(=O)NCc1cccc2ccccc12	none (no result: NCOA3 inh, NR5A2 inv ag, SRC1 inh)
O=C(Nc1nc(-c2ccc(S(=O)(=O)N3CCCCCC3)cc2)cs1)c1ccccc1	COUP-TFII inh 54 | VP16 Luc counter inactive | COUP-TFII conf inactive
CC(=O)Nc1sc2c(c1-c1nc3ccccc3s1)CCCN(C(C)C)C2	COUP-TFII inh 44.7 (no result: NCOA2 inhibitor, NCOA3 inh, NR5A2 inv ag, SRC1 inh) | VP16 Luc counter inactive | COUP-TFII conf inactive
Nc1ncnc2c1ncn2C1O[C@H](CO)[C@@H](O)[C@@H]1O (stereo partly specified)	none
CCOC(=O)c1cnc2c(OC)cccc2c1N1CC(C)CC(C)C1 (stereo unspecified)	COUP-TFII inh 39.6 | VP16 Luc counter inactive | COUP-TFII conf inactive
C=C(C)Cn1c(N2CCN(c3ccc(OC)cc3)CC2)nc2c1c(=O)n(C)c(=O)n2C	COUP-TFII inh 41 | VP16 Luc counter inactive | COUP-TFII conf inactive
COC(=O)[C@]12C[C@H](CC(=O)NCC34CC5CC(CC(C5)C3)C4)C(=O)N(Cc3ccc(Cl)cc3Cl)C1=C[C@H](C(C)(C)C)O[C@@H]2C	none (no result: NCOA3 inh, NR5A2 inv ag, SRC1 inh)
CN(Cc1ccccc1)C(=O)OCc1cn(Cc2ccc(F)cc2)nn1	none (no result: NCOA3 inh, NR5A2 inv ag, SRC1 inh)
CC(=O)c1ccc(N2CCN(S(=O)(=O)c3ccc4c(c3)CC(C)N4C(C)=O)CC2)cc1 (stereo unspecified)	COUP-TFII inh 59 | VP16 Luc counter inactive | COUP-TFII conf 44
COc1ccc(C=C2CS(=O)(=O)CC(=Cc3ccc(OC)cc3)C2=O)cc1	COUP-TFII inh 71.3 | VP16 Luc counter 46.7 | COUP-TFII conf 64.5
COc1ccccc1CCC(=O)Nc1cccc(S(=O)(=O)N2CCCCCC2)c1	none
Cc1ccccc1CS(=O)(=O)Cc1ccc(C(=O)Nc2ccc(F)cc2)o1	COUP-TFII inh 53 (no result: NCOA3 inh, NR5A2 inv ag, SRC1 inh) | VP16 Luc counter inactive | COUP-TFII conf inactive
Cc1ccc(Cl)cc1N1CCN(C(=O)COc2ccc(S(=O)(=O)NC(C)C)cc2)CC1	COUP-TFII inh 38 | VP16 Luc counter inactive | COUP-TFII conf 39
O=[N+]([O-])c1ccc(N2CCCC2)nc1N1CCCC1	none
Cc1cc(C)nc(NC(N)=NC(C)c2ccccc2)n1 (stereo unspecified)	none (no result: NCOA3 inh, NR5A2 inv ag, SRC1 inh)
